About 83,000 compounds went through this panel and 20% of them were active in at least one assay; those are over-represented in the sample as a whole.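 Negative percent growth values reflect cell death: -40 means 40% of the cells present at the start died, and -100 means all died.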 Unmarked numbers belong to inactive results. The source made the active and inactive calls. The calls were made as follows: active = growth percent below 10; inactive = the rest.

Among the test systems are SK-MEL-2 melanoma; EKVX NSCLC; SN12C renal; UO-31 renal; TK-10 renal; ACHN renal; CAKI-1 renal; A498 renal; CCRF-CEM leukemia; MOLT-4 leukemia; RPMI-8226 leukemia; OVCAR-8 ovarian; OVCAR-5 ovarian; OVCAR-4 ovarian; SK-OV-3 ovarian; IGROV1 ovarian; OVCAR-3 ovarian; HS 578T breast; NCI/ADR-RES ovarian.
Holding throughout (assay): NCI-60 one-dose screen, 48 h (100 = growth as untreated, 0 = no growth, -100 = all killed)
Conditions in all cases: 10 µM unless noted

Regarding `CSc1nc(-c2cccc(NC(=O)CCl)c2)c(C#N)c(=O)n1C`, the growth with SK-MEL-2 melanoma was 70.9%; with EKVX NSCLC, 70.8%; with SN12C renal, 81%; in the experiment on UO-31 renal, -53.2% (active); in the experiment with TK-10 renal, 117%; in the experiment with ACHN renal it was 73.9%. The growth in the experiment with CAKI-1 renal was 83.7%; with A498 renal, 90.2%; with CCRF-CEM leukemia, -16.5% (active); with MOLT-4 leukemia, 14%; with RPMI-8226 leukemia, -18.3% (active); in the experiment on OVCAR-8 ovarian it was 72.6%. For the same compound, the growth with OVCAR-5 ovarian was 26.7%; with OVCAR-4 ovarian it was 12.5%; in the experiment with SK-OV-3 ovarian, 109%; in the experiment on IGROV1 ovarian, -64.5% (active); in the experiment on OVCAR-3 ovarian, 8.91% (active); with HS 578T breast, 88.1%. Further, the growth in the experiment on NCI/ADR-RES ovarian was 75.8%.

Take `COc1ccc(-c2nc3ccc(-c4nc5ccc(N6CCN(c7ccccc7)CC6)cc5[nH]4)cc3[nH]2)cc1OC`: the growth with SK-MEL-2 melanoma is 89%; in the experiment with EKVX NSCLC, 40.1%; in the experiment on SN12C renal, 52%; in the experiment on UO-31 renal, 99.6%; with TK-10 renal it was 12.4%; in the experiment on ACHN renal, 44.8%. For the same compound, the growth in the experiment with CAKI-1 renal was 65.3%; in the experiment on A498 renal, 88.4%; in the experiment with CCRF-CEM leukemia, 6.07% (active); in the experiment with MOLT-4 leukemia it was -5.57% (active); with RPMI-8226 leukemia, -23% (active); in the experiment with OVCAR-8 ovarian, -4.55% (active). The growth in the experiment on OVCAR-5 ovarian was -44.1% (active); with OVCAR-4 ovarian, -49.9% (active); with SK-OV-3 ovarian, 107%; with IGROV1 ovarian, 16.2%; in the experiment on OVCAR-3 ovarian it was -68.3% (active); in the experiment on HS 578T breast, -0.217% (active). In the experiment with NCI/ADR-RES ovarian, the growth was 67.3%.

As to `C=CC(=O)Nc1cccc(Nc2nc(SC)nc(-c3cccc([N+](=O)[O-])c3)c2C#N)c1`, the growth was 46.8% with SK-MEL-2 melanoma; 53.2% in the experiment with EKVX NSCLC; 62.9% in the experiment with SN12C renal; 60.8% in the experiment with UO-31 renal; 32.1% with TK-10 renal; 55.6% in the experiment on ACHN renal. Also, the growth in the experiment with CAKI-1 renal was 42.6%; in the experiment on A498 renal, -1.13% (active); in the experiment on CCRF-CEM leukemia, 72.2%; with MOLT-4 leukemia it was 59.8%; in the experiment with RPMI-8226 leukemia, 48.2%; in the experiment on OVCAR-8 ovarian, 43.4%. The growth is 71.8% in the experiment on OVCAR-5 ovarian; 32.9% in the experiment with OVCAR-4 ovarian; 74.3% with SK-OV-3 ovarian; 54.9% with IGROV1 ovarian; 19.9% with OVCAR-3 ovarian; 53.7% with HS 578T breast. The growth in the experiment with NCI/ADR-RES ovarian is 61.8%.

As for `O=C(C(=O)c1ccc2c(c1)OCO2)c1ccc2c(c1)OCO2`, the growth in the experiment on SK-MEL-2 melanoma is 112%; with EKVX NSCLC, 124%; in the experiment on SN12C renal it was 107%; in the experiment with UO-31 renal it was 100%; in the experiment on TK-10 renal it was 105%; with ACHN renal, 111%. The growth in the experiment with CAKI-1 renal is 107%; with A498 renal, 98.1%; with CCRF-CEM leukemia, 95.6%; in the experiment on MOLT-4 leukemia, 117%; in the experiment on RPMI-8226 leukemia, 101%; with OVCAR-8 ovarian it was 95.3%. For the same compound, the growth was 109% in the experiment on OVCAR-5 ovarian; 99.8% with OVCAR-4 ovarian; 114% in the experiment on SK-OV-3 ovarian; 124% in the experiment with IGROV1 ovarian; 105% in the experiment with OVCAR-3 ovarian; 96.3% in the experiment on HS 578T breast. Besides, the growth in the experiment with NCI/ADR-RES ovarian is 117%.

For `N#CCCN=Nc1c(O)[nH]c2ccc(F)cc12`, the growth with SK-MEL-2 melanoma was 101%; in the experiment on EKVX NSCLC it was 90.9%; in the experiment with SN12C renal, 101%; in the experiment on UO-31 renal, 80.6%; with TK-10 renal, 108%; in the experiment with ACHN renal it was 103%. The growth with CAKI-1 renal was 84.8%; in the experiment with A498 renal, 75.8%; with CCRF-CEM leukemia it was 107%; with MOLT-4 leukemia it was 103%; in the experiment on RPMI-8226 leukemia, 109%; with OVCAR-8 ovarian, 107%. For the same compound, the growth in the experiment on OVCAR-5 ovarian was 97.7%; in the experiment on OVCAR-4 ovarian, 90.4%; with SK-OV-3 ovarian it was 100%; with IGROV1 ovarian, 101%; with OVCAR-3 ovarian it was 103%; in the experiment on HS 578T breast, 97.9%. In the experiment with NCI/ADR-RES ovarian, the growth was 98.7%.

Turning to `COc1ccc(-c2nc3ccc(-c4nc5ccc(N6CCN(c7ccc(F)cc7)CC6)cc5[nH]4)cc3[nH]2)cc1OC`, the growth in the experiment with SK-MEL-2 melanoma was 109%; with EKVX NSCLC it was 99.6%; with SN12C renal, 80.7%; with UO-31 renal it was 89%; in the experiment with TK-10 renal, 133%; in the experiment with ACHN renal it was 62.3%. Further, the growth is 84.6% with CAKI-1 renal; 98.3% in the experiment with A498 renal; 20.9% in the experiment with CCRF-CEM leukemia; 27.9% in the experiment on MOLT-4 leukemia; 4.42% (active) in the experiment with RPMI-8226 leukemia; 62.6% with OVCAR-8 ovarian. The growth in the experiment with OVCAR-5 ovarian was 96.1%; with OVCAR-4 ovarian, 80.5%; in the experiment on SK-OV-3 ovarian, 80.6%; in the experiment with IGROV1 ovarian it was 72.8%; with OVCAR-3 ovarian, 90.4%; with HS 578T breast it was 74.8%. Also, the growth in the experiment with NCI/ADR-RES ovarian is 81.3%.

As to `C=C(C)[C@@H]1CC[C@]2(C(N)=O)CC[C@]3(C)[C@H](CC[C@@H]4[C@@]5(C)C/C(=C/c6ccco6)C(=O)C(C)(C)[C@@H]5CC[C@]43C)[C@@H]12`, the growth is 99.5% with SK-MEL-2 melanoma; 89.8% with EKVX NSCLC; 96.1% with SN12C renal; 84.4% with UO-31 renal; 105% with TK-10 renal; 84.4% with ACHN renal. Besides, the growth in the experiment with CAKI-1 renal is 59%; in the experiment on A498 renal it was 104%; in the experiment on CCRF-CEM leukemia it was 93.4%; with MOLT-4 leukemia, 79.7%; with RPMI-8226 leukemia it was 84.6%; in the experiment with OVCAR-8 ovarian it was 93.8%. The growth in the experiment with OVCAR-5 ovarian is 101%; in the experiment with OVCAR-4 ovarian it was 95.8%; in the experiment with SK-OV-3 ovarian, 102%; with IGROV1 ovarian it was 101%; in the experiment on OVCAR-3 ovarian it was 105%; with HS 578T breast it was 95.3%. For the same compound, in the experiment with NCI/ADR-RES ovarian, the growth is 96.6%.

Consider `Cc1c(/C=C/[N+](=O)[O-])ccc2c1[nH]c1ccccc12`, for which the growth in the experiment on SK-MEL-2 melanoma was 93.5%; in the experiment with EKVX NSCLC, 98.6%; in the experiment on SN12C renal it was 99.7%; in the experiment on UO-31 renal, 94.3%; with TK-10 renal it was 93.2%; with ACHN renal, 111%. Moreover, the growth was 102% in the experiment with CAKI-1 renal; 83.6% in the experiment on A498 renal; 87% in the experiment on CCRF-CEM leukemia; 94.9% with MOLT-4 leukemia; -15% (active) with RPMI-8226 leukemia; 94.1% in the experiment on OVCAR-8 ovarian. The growth was 106% in the experiment with OVCAR-5 ovarian; 116% with OVCAR-4 ovarian; 114% in the experiment on SK-OV-3 ovarian; 101% in the experiment on IGROV1 ovarian; 123% in the experiment on OVCAR-3 ovarian; 104% with HS 578T breast. Further, in the experiment on NCI/ADR-RES ovarian, the growth is 108%.

These data come from PubChem BioAssay (NCI).
